# RT RNaseH block: inhibitors of HIV-1 reverse transcriptase RNase H; RT-RNase H RNA/DNA duplex cleavage, fluorescence; inhibition, % at 10 µM; 65,000 tested, 1.9% active; in the data active means inhibition above about 50%
# The depositor's hits bear a star. The full list was thinned out, with hits kept by preference.
SMILES,RT RNaseH block
CCOC(=O)C1=C(C)NC(SCC(=O)Nc2cc(C)on2)=C(C#N)C1c1cccs1 (stereo not given),12
CCOc1ccc(N(CC(=O)Nc2ccc(OC)cc2)S(=O)(=O)c2c(C)noc2C)cc1,-6
CCCCc1ccc(C2C(C#N)=C(N)SC(N)=C2C#N)s1,6
C=C(C)CSc1nnc([C@@H](NC(=O)OC(C)(C)C)C(C)CC)o1 (stereo not given in full),-4
Cc1sc2nc(SCC(=O)c3cc(C)n(CC4CCCO4)c3C)n(C(C)C)c(=O)c2c1C (stereo not given),-1
COc1cccc(-c2ccc(-c3noc(-c4ccccc4F)n3)c(OC)n2)c1,3
COc1ccc(Cl)cc1NC(=O)c1cccnc1,-10
CCOC(=O)C1=C(CSc2n[nH]c(N)n2)NC(=O)NC1C (stereo not given),-2
N#CC1=C(N)SC(N)=C(C#N)C1Cc1ccccc1,35
CCC(c1nnc(SCC(=O)NCCc2ccc(Cl)cc2Cl)o1)N(C)C (stereo not given),51*
CCOc1ccc(S(=O)(=O)N2CCN(c3ccccc3OC)CC2)c2cccnc12,-9
CCCCN(C)C(=O)c1c[nH]c2ccc(S(=O)(=O)N3CCOCC3)cc2c1=O,4
O=C(Cn1cnc2c(nnn2Cc2ccccc2F)c1=O)NCc1ccco1,-6
COc1ccc(N2C(=O)CC(Sc3nnc(-c4ccccc4)o3)C2=O)cc1 (stereo not given),-1
O=C(CSc1nc2ncccc2[nH]1)c1ccc(F)cc1,6
Cc1ccc2c(nc3s/c(=C/c4cccs4)c(=O)n32)c1C,80*
CC1(C)Cc2c(C#N)c(N3CCN(C(=O)c4ccco4)CC3)nc(-c3ccco3)c2CS1,55*
CCCc1cc(C(=O)Nc2sc(C)c(CC)c2C#N)no1,53*
CCOC(=O)c1c(C)oc2c1c(C(c1cccnc1)N1CCN(C)CC1)c(O)c1ccccc12 (stereo not given),60*
O=C(c1ccc2nc(-c3ccco3)c(-c3ccco3)nc2c1)N1CCN(c2ccccc2)CC1,76*
Fc1ccc(-c2nn3c(C4COc5ccccc5O4)nnc3s2)cc1 (stereo not given),2
COc1ccc(NC(C)=O)cc1NC(=O)CSc1nc2ncccc2[nH]1,-11
COc1ccc(N2C(=O)C(Cl)=C(N(CCO)Cc3ccccc3)C2=O)cc1,30
COc1ccc2c(c1)C(C)=CC(C)(C)N2C(=O)CSc1nnc(-c2ccc(C)cc2)o1,-4
COC(=O)C1CCN(C(=O)C2CCCCC2)CC1,-5
SMILES,RT RNaseH block
Cn1c(-c2ccc3c(c2)OCO3)cnc1NCc1ccccc1,-5
Cc1cc(NC(=O)COc2cccc(C)c2C)no1,-5
CCOC(=O)Cc1csc(NC(=O)c2cnc3scc(C)n3c2=O)n1,6
CCc1ccccc1NC(=O)CSc1nc2c(c(-c3ccco3)c1C#N)CCCC2,40
CC(C)c1ccc(NC(=O)C2CC(=O)N=C(N)S2)cc1 (stereo not given),-3
O=C(OCc1cccs1)c1ccccc1NS(=O)(=O)c1ccc2c(c1)OCCO2,-40
O=C(C1=COCCO1)N1CCN(C(c2ccccc2)c2ccccc2)CC1,-2
CCOc1cc2[nH]c(=O)n(CC3CCC(C(=O)NCCCOC)CC3)c(=O)c2cc1OCC (stereo not given),0
CC(C)=CC(=O)Nc1ccc(Br)cc1,-3
CC(=O)Nc1cc(NC(C)=O)cc(C(=O)NC(C)(C)C)c1,0
Cn1c(COc2ccc(Cl)cc2)nnc1SCC(=O)NC1CCCCC1,10
CC(=O)c1ccc(Oc2ncnc3sccc23)c(CN2CCOCC2)c1,-11
Cc1ccc(-c2nnn(CC(=O)NCc3ccccc3)n2)c(-n2cnnn2)c1,-4
CCCCSc1nc2c(cnn2-c2ccc(F)cc2)c(=O)[nH]1,-4
Clc1cccc(-c2nnc3sc(-c4ccc5c(c4)OCO5)nn23)c1,75*
Cc1ccc(C(=O)NCC(=O)OCC(=O)c2c(N)n(C)c(=O)n(C)c2=O)s1,2
COC(=O)C1Sc2[nH]c(=O)sc2C2c3ccccc3OC(=O)C12 (stereo not given),-1
CCOc1cccc(-c2nnc3sc(COc4ccccc4)nn23)c1,24
CN(C)CCCC1(c2ccc(F)cc2)OCc2cc(C#N)ccc21 (stereo not given),-2
CCCCOC(=O)Nc1cccc(C(C)=O)c1,-2
CC(C)(C)OC(=O)NCCCCCc1nnc(SCC(=O)Nc2cccc(Cl)c2)o1,-15
Cc1ccc(N(C(=O)C2CCCC2)C2C=CS(=O)(=O)C2)cc1C (stereo not given),-5
CN1C(=O)C(C(=O)NC(C)(C)C)C2c3ccccc3OC13CCCCC23 (stereo not given),-26
O=C(Nc1nc(-c2ccccc2)cs1)c1ccc(Br)o1,66*
COC(=O)/C=c1\sc2ncnn2c1=O,56*
SMILES,RT RNaseH block
COc1ccc(CCNC(=O)COC(=O)c2ccco2)cc1OC,-6
COc1ccc(OC)c(C2CC(=O)N3CN(c4ccccc4F)CSC3=C2C#N)c1 (stereo not given),27
O=C(NC1=NCCS1)c1ccc(-c2ccc(Cl)cc2)o1,-13
CCC12CCCN3CCC4(C(=C(C(=O)OC)C1)Nc1ccccc14)C32 (stereo not given),1
Cc1cc(N=Cc2c(O)n(-c3ccc4c(c3)OCO4)c(=O)c3ccccc23)ccn1,-8
O=C(Nc1scc(-c2ccccc2)c1C(=O)O)c1ccco1,0
COc1ccccc1N1CCN(C(=O)c2cc(-c3ccc(Cl)cc3)on2)CC1,-4
Cc1csc2ncc(C(=O)NC(C)c3ccccc3)c(=O)n12 (stereo not given),-23
COC(=O)c1c(NC(=O)c2ccco2)sc(C(=O)Nc2ccc(F)cc2)c1C,56*
COC(=O)Cn1c(CCS(=O)(=O)c2ccc(C)cc2)nc2ccccc21,-6
CCCC(=O)N(C)c1nnc(-c2ccc(OC)cc2)s1,32
Oc1ccccc1C(=S)N1CCCCC1,53*
O=C(c1cc(-c2cccs2)on1)N1CCN(c2ccccc2)CC1,57*
COC(=O)c1nn(-c2c(C)n(C)n(-c3ccccc3)c2=O)cc1O,1
CCOCc1nc(N)[nH]c(=O)c1Cc1ccc(OC(C)C)cc1,-4
COc1ccccc1OCC(=O)NCc1ccco1,-13
CCOC(=O)CSc1nnc(Cn2nnc(-c3ccccc3)n2)n1C,-6
COc1ccc(-c2nnc(SCc3cc(C)cc(C)c3)o2)cc1,-37
CC12CC(NC(=O)N1CCc1ccccc1)c1cc(Cl)ccc1O2 (stereo not given),-10
Cc1cc(S(=O)(=O)N2CCC(NC(=O)C34CC5CC(CC(C5)C3)C4)CC2)ccc1-n1cnnn1,5
CCCCn1c(SCC(=O)Nc2ccc3c(c2)OCO3)nc2c1c(=O)n(C)c(=O)n2C,-9
COCCOc1ccc(C(F)(F)F)cc1NC(=O)COC(=O)c1c(C)noc1C,-4
CCn1c(COc2ccc3c(c2)CCCC3)nnc1SCC(=O)Nc1nccs1,62*
CCCOc1ccc2ccccc2c1/C=N/n1c(C)nnc1-n1nc(C)cc1C,-58
Cc1sc(NC(=O)CSc2nnc(C)c(=O)[nH]2)c(C#N)c1C,2
SMILES,RT RNaseH block
Cc1ccc2[nH]c(=O)c(CN(CCc3ccccc3)C(c3nnnn3Cc3ccco3)C(C)C)cc2c1 (stereo not given),20
CCN(CC)c1cccc(OC2=NS(=O)(=O)c3ccccc32)c1,55*
Cc1ccc(C)c(NC(=O)CSc2nc3c(c(=O)n2C)SC(C)C3)c1 (stereo not given),-19
Cc1nnc(NC(=O)Oc2ccccc2)s1,-1
Cc1ccc(CNC(=O)c2ccc(CN3CCOCC3)cc2)cc1,-4
CCOc1ccc(NC(=O)CN2C(=O)C3CCCN3C2=O)cc1 (stereo not given),1
Cc1nn(C(=O)c2cccs2)c(C)c1CN1C(=O)c2ccccc2C1=O,64*

# Compound activity deposited in PubChem by University of Pittsburgh Molecular Library Screening Center.
